Bioassay records as filed in PubChem.
BoNT-A LC inh2: inhibitors of Botulinum neurotoxin A light chain protease | multiplex microsphere protease substrate cleavage, flow cytometry | inhibition, % at 10 µM | 0.17% of 360,000 active; note: plate controls were buffer without enzyme for full effect and enzyme alone for no effect
Autofluor counter: counter-screen for toxin protease inhibitors: compound fluorescence | 3.1% of 360,000 active | compound autofluorescence counterscreen, microsphere flow cytometry; active compounds read high | AID 624483 | fluorescence intensity (test concentration not listed); in the data active = fluorescence intensity above about 16000; inconclusive = no clear call, values can overlap the other calls
MazF activator: increases E. coli MazEF RNase cleavage of RNA | FAM/BHQ RNA-DNA oligo cleavage fluorescence, 5 h | activation, % at 20 µM | 0.32% of 350,000 active | AID 504720; in the data active = activation above about 50%
BoNT F protease: inhibitors of Botulinum neurotoxin F light chain protease. Multiplex microsphere protease cleavage assay, flow cytometry. inhibition, % at 10 µM. 0.22% of 360,000 active; in the data active = inhibition above about 35%, passing the limit was not always enough; inconclusive = no clear call, values can overlap the other calls; note: plate controls were buffer without enzyme for full effect and enzyme alone for no effect
Anthrax LF inh2: anthrax lethal factor protease inhibition; P15917; multiplex microsphere protease cleavage assay, LF; inhibition, % at 10 µM; 0.12% of 360,000 active; note: plate controls were buffer without enzyme for full effect and enzyme alone for no effect
Target sequence (P15917 whole entry, looked up): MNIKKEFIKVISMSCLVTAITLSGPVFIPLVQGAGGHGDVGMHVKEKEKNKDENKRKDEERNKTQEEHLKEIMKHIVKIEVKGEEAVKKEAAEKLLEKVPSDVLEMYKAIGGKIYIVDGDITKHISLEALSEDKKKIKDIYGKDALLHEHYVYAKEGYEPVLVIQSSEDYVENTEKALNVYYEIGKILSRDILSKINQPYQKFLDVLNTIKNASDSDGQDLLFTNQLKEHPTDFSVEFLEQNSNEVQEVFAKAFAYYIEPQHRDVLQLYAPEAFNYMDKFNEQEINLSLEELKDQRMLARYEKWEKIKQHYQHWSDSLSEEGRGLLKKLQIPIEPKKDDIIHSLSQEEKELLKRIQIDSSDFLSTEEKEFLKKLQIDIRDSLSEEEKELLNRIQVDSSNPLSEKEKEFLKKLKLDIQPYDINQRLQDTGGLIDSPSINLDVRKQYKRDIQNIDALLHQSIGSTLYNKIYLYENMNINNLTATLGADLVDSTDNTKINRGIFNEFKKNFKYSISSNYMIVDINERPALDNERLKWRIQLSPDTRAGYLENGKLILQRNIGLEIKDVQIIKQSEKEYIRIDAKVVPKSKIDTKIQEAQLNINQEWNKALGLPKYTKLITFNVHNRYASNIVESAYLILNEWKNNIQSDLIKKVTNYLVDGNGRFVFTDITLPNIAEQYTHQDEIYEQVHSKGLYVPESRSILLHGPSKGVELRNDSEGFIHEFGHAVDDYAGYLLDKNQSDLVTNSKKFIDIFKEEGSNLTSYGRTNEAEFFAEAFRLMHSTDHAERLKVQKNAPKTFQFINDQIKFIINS
Starred values were filed as active, the others as inactive; ? = inconclusive; . = not tested or not shown; + = active, no number. A selection: hits, their analogues and other compounds. The true share with any hit is near 3.7%. Cut-off read from the data, not from the text of the source, unless noted: active = inhibition above about 30%; inconclusive = no clear call, values can overlap the other calls; inactive = below that.

SMILES	BoNT-A LC inh2	Autofluor counter	MazF activator	BoNT F protease	Anthrax LF inh2
Cc1cccnc1NC(=O)Nc1ccccc1	-1	5425	-17	-4	-10
CCn1c(O)c(/C=N/N=C2CCCC2)c2ccc(C3=NNC(=O)CC3)cc21	-4	23877*	0	-7	-4
COCCn1c(Cc2ccccc2)nnc1SCC(=O)N1CCOCC1	0	4477	6	6	-4
Cc1cc(C)c(NC(=O)CN2C(=O)NC3(CCCCC3)C2=O)c(C)c1	1	20379*	8	0	0
Cc1cccc(NC(=O)c2cc(NC(=O)CCCC(=O)O)ccc2Cl)n1	-2	23857*	1	-7	-10
O=C(c1ccco1)N(CCC(c1ccccc1)c1ccco1)Cc1ccc(F)cc1 (configuration not stated)	0	16623*	-2	0	-2
CCN1C(=O)[C@H]2[C@@H](c3ccc(C(F)(F)F)cc3)N[C@]3(CCCN(CC4CCCCC4)C3=O)[C@H]2C1=O	0	3879	1	-1	-7
CCCCC(=O)N1CCCC(c2nc3c(nnn3Cc3cc(C)ccc3C)c(=O)[nH]2)C1 (configuration not stated)	0	9608	4	10	-3
Cc1nn(-c2ccccc2)c2c1C1(C(=O)N(C)c3ccccc31)C(C#N)=C(N)O2 (configuration not stated)	0	9741	-1	-1	-6
NC(=O)C(NN=C(c1ccccc1)c1ccccc1)c1ccccc1 (configuration not stated)	0	3311	-5	-2	2
CCN(CCCNC(=O)CC(C(=O)N1CCc2ccccc21)n1ccnc1)c1ccccc1 (configuration not stated)	6	18267*	1	5	-12
C=CCn1c(SCc2c(F)cccc2Cl)nnc1-c1ccco1	0	16837*	4	0	-2
O=S(=O)(c1cccc(-c2nnc(-c3cccnc3)o2)c1)N1CCCCC1	?	19643*	7	1	0
Cc1cccc(Oc2coc3cc(OC(=O)c4cc5ccccc5oc4=O)ccc3c2=O)c1	?	20697*	-24	-1	-1
N#CC/C(N)=N/Nc1nc2ccccc2nc1Cc1ccccc1	2	2387	6	-50	31*
C[C@H]1CN([C@@H](C)CO)C(=O)CCCn2cc(nn2)CO[C@@H]1CN(C)C(=O)Nc1ccc(N2CCCCC2)cc1	0	2931	-2	0	-4
O=C(NC1CCCCC1)c1ccc(S(=O)(=O)N2CCCC2)cc1	?	16946*	-2	-4	-2
CC(NC(=O)c1ccc(CS(=O)(=O)c2ccc(Cl)cc2)o1)c1ccc2c(c1)OCCO2 (configuration not stated)	-1	20032*	5	-2	-1
Nn1c(SCC(=O)Nc2ccc3c(c2)OCCO3)nnc1-c1ccccn1	-2	2792	-1	-12	0
Cc1cc(=O)oc(C)c1C(=O)NCc1ccccn1	-2	20680*	-2	-1	-1
CCOc1cc(C2C3=C(CCCC3=O)Nc3nc(C(=O)OC)nn32)ccc1OC (configuration not stated)	1	22585*	0	1	-1
CCN(CC)c1nc2ccccc2nc1C(C#N)C(=O)NCCCOC (configuration not stated)	6	2381	-9	-1	8
CC(=O)Nc1ccc(CN2CCN(c3cccc(C(F)(F)F)c3)CC2)cc1	-2	17158*	9	-3	-2
COC(=O)Cc1c(O)ccn(Cc2cccc3ccccc23)c1=O	1	21316*	6	0	-1
Cc1cc(=O)oc(C)c1C(=O)NCCC(C)C	2	22899*	13	1	0
SMILES	BoNT-A LC inh2	Autofluor counter	MazF activator	BoNT F protease	Anthrax LF inh2
O=C1Nc2ccccc2/C1=C\c1cccn1-c1ccc(OC(F)(F)F)cc1	-2	24253*	-1	-6	-5
COc1ccc(C(=O)NCc2cccnc2)cc1	-2	21373*	-3	-3	1
Cc1ccc(C(=O)Nc2ccc(S(=O)(=O)N3CCCC3)cc2)o1	1	5745	0	-3	0
CCCCNCCCOc1ccc(C)cc1Br	-1	2206	2	-9	0
C[C@@H]1CN([C@H](C)CO)C(=O)c2cc(Br)cnc2O[C@@H]1CN(C)C(=O)Cc1ccccc1	0	3990	7	-4	-2
COc1ccc(N(C(=O)C(C)C)S(=O)(=O)c2ccc3c(c2)n(C)c(=O)n3C)cc1	0	2869	-1	1	2
CC(=O)c1ccc(Cc2ccc(C(C)=O)s2)s1	0	2887	3	-4	-3
CC(C)c1ccc(-c2cc(C(=O)N3N=C(C(F)F)CC3(O)C(F)F)c3ccccc3n2)cc1 (configuration not stated)	-1	10436	5	-11	-7
COC(=O)CSc1nc2cc(C)cc(C)c2cc1C#N	3	4463	131*	8	1
O=C(N1CCOCC1)N1CCN(Cc2ccccc2)CC1	?	16289*	-4	13	-12
Cn1c(CNC(=O)c2ccc(Cl)cc2)nnc1SCC(=O)Nc1sc2c(c1C#N)CCCC2	-1	8832	106*	-4	3
CCCCN(C(=O)C(C)Oc1ccc(Cl)cc1)c1c(N)n(CCCC)c(=O)[nH]c1=O (configuration not stated)	2	5589	-4	5	-1
COc1ccc(S(=O)(=O)N2CCC(C(=O)Nc3cc(Cl)ccc3N3CCOCC3)CC2)cc1OC	.	.	8	.	.
CCOc1ccc(NC(=O)c2ccccc2OCC(=O)c2ccc(C)cc2)cc1	-1	23534*	1	2	0
C/C=C/c1ccc2c(c1)O[C@H](CN(C)C(=O)NC1CCCC1)[C@H](C)CN([C@H](C)CO)S2(=O)=O	0	3081	1	-3	-4
N#Cc1cc(Sc2ccccn2)c(Sc2ccccn2)cc1C#N	-3	17696*	-1	-4	2
N#Cc1c(N)n(C2OC(CO)C(O)C2O)c2ncnc(N)c12 (configuration not stated)	0	3212	1	1	2
CCCOc1cc(C)c(S(=O)(=O)NCCOC)cc1C	-7	21763*	4	-7	-1
CCOC(=O)CC(C(=O)OCC)P(=O)(c1ccccc1)c1ccccc1 (configuration not stated)	0	2036	-6	-5	-1
COCCN1C[C@@H](CO)O[C@@H](n2cnc3c(NCc4ccc(F)cc4)ncnc32)C1	0	2961	.	-1	2
CC/C(=N/NC(=O)c1ccccc1O)c1c(C)[nH]n(-c2ccccc2)c1=O	2	3299	-4	?	-14
Cc1ccccc1CC(=O)N(CCN(C)C)CC1CCCN(Cc2ccccc2F)C1 (configuration not stated)	-1	4146	6	25	-5
CCn1c(SCC(=O)Nc2nc(-c3ccccc3)cs2)nnc1-c1ccccc1	0	6692	4	-1	-2
C=C1N(CCCCCC(=O)O)C(=O)OC12CCCCC2	1	22385*	6	1	2
Cc1cc(NS(=O)(=O)c2ccc(NC(=O)COc3ccccc3C(C)C)cc2)no1	0	4414	-12	-10	-13
Cc1cccc2cc(-c3ccccc3)c(-c3ccccc3)c[n+]12	38*	5605	23	-46	8
